# CHX counter – counter-screen hit for Shiga toxin inhibitors, cycloheximide. cell reporter, cycloheximide protein synthesis inhibition counterscreen. max response, %. hit rate 12% among 300,000; in the data active = max response mostly above about 13%, no sharp cut-off; inactive = mostly below about 14%; note: read at 38.3 µM for the half of the compounds with a filed dose; 0% is about no effect
# Shiga inhibitor – inhibitors of Shiga toxin in Vero cells | Vero cells, Shiga toxin protein synthesis inhibition reporter | inhibition, % at 38.7 µM | hit rate 9.2% among 290,000; in the data active = inhibition mostly above about 28%, no sharp cut-off; inactive = mostly below about 43%; note: 0% is about no effect
# Marburg entry inh – blocks Marburg virus binding to or entry into cells. AID 540276. Marburg virus pseudotyped entry inhibition, cell reporter. hit rate 1.8% among 300,000. Potency, µM (top dose mostly 37.8 µM), without a hit: top-dose activity change, negative = inhibition, most hits filed as inhibitors; calls by dose curve; tested in HEK293 cells; note: potency is the fitted concentration of half-maximal effect; % is set by controls: 0 for no effect and ±100 for the full control effect
# Lassa entry inh – blocks Lassa virus binding to or entry into cells. Lassa virus pseudotype entry inhibition, cell reporter. Potency, µM (titrated, usually from 37.9 µM), for inactives: top-dose activity change, negative = inhibition, actives largely listed as inhibitors. hit rate 1.2% among 300,000; calls by dose curve; tested in HEK293 cells; note: potency is the fitted concentration of half-maximal effect; % is set by controls: 0 for no effect and ±100 for the full control effect; nearly all actives have a fitted effect of over 50% in size
# An asterisk follows results filed as active; ? = inconclusive; / = not tested or not shown; ! = not active in a repeat; [ ] = dose if it differs, or a comment. Hits are enriched below; roughly 12% of the tested compounds scored in any of these assays.
SMILES,CHX counter,Shiga inhibitor,Marburg entry inh,Lassa entry inh
COc1cc(C(=O)Nc2cc(C)ccn2)cc(OC)c1OC,1,1,15%,0%
Cc1ccccc1Cn1nnc(-c2ccc(F)cc2)n1,19*,30*,10%[46.1 µM],?
CC1CC(C)CN(C(=O)c2ccc3c(c2NCCO)C(=O)c2ccccc2C3=O)C1 (centres undefined),-4,-6,10µM*,?
CCn1c(=O)cc(OCC(=O)Nc2cc(OC)c(OC)c(OC)c2)c2ccccc21,/,/,?,3%[46.1 µM]
CCOC(=O)c1c(CSc2ccc(C)cc2)oc2ccc(O)cc12,6,-6,0%,?
c1cncc(CSc2ccc(-c3ccc4c(c3)OCO4)nn2)c1,57*,99*,?,?
CCOC(=O)Nc1cccc(C(=O)O)c1,14*,31*,-6%,?
Cc1ccc(-c2cnn3c(N4CCOCC4)cc(C)nc23)cc1,68*,108*,/,/
COCCNC(=O)NC12CC3(C)CC(C)(CC(C)(C3)C1)C2,-2,8,?,-19%[46.1 µM]
CC(C)N1C(=O)C(=O)N(CC(=O)N2c3ccccc3NC(=O)CC2C)C1=O (centres undefined),/,/,16%,9%
CC(NC(=O)c1ccc([N+](=O)[O-])cc1Cl)C1CC2CCC1C2 (centres undefined),14*,43,9%[46.1 µM],-7%
Fc1ccc(Cn2nnc(-c3ccc(Cl)cc3)n2)cc1,34*,56*,5%,/
CC(=O)Nc1ccc(-c2nc3ccccc3c(=O)o2)cc1,-8,20,-6%[46.1 µM],2%[46.1 µM]
COc1ccc(-c2noc(-c3cc(-c4ccc(F)cc4)n[nH]3)n2)cc1,/,/,/,3%[46.1 µM]
COc1cc2c(cc1OC)C(c1ccc(-c3ccc(Cl)c(Cl)c3)o1)=NCC2,1,-9,5.8µM*,5.8µM*
CC[C@H](C)[C@H](NC(=O)[C@H](CC(=O)O)NC(=O)[C@H](CC(C)C)NC(=O)[C@H](Cc1cnc[nH]1)NC(=O)[C@H](C)NC(=O)[C@H](Cc1ccccc1)NC(=O)[C@H](Cc1ccc(O)cc1)NC(=O)[C@@H](NC(=O)[C@H](C)NC(=O)[C@H](CCC(=O)O)NC(=O)[C@H](CCC(=O)O)NC(=O)[C@H](CC(=O)O)NC(=O)CCC(=O)O)C(C)C)C(=O)N[C@H](C(=O)N[C@@H](Cc1c[nH]c2ccccc12)C(=O)O)[C@@H](C)CC,-2,-8,/,/
CCOC(=O)c1c(C)[nH]c(C)c1S(=O)(=O)N(C)CC(=O)Nc1ccc(C)cc1C,/,/,/,-16%[46.1 µM]
O=C(NCCc1ccccc1)C(=S)N1CCCCC1,2,-3,?,19%[46.1 µM]
Cc1cc(C)cc(NC(=O)C2CCN(c3cc(C)nc4c(-c5ccc(Cl)cc5)c(C)nn34)CC2)c1,/,/,10%[46.1 µM],15%[46.1 µM]
Cn1nnnc1SCc1ccc(C(=O)Nc2nccs2)cc1,37*,51*,21%,?
COc1ccccc1Cn1c(-c2ccco2)nc2nc3ccccc3nc21,/,/,0%,?
COc1cc(NCCCC(C)N)c2ncccc2c1 (centres undefined),-14,-42,3.5µM*,?
Cc1ccc(NC(=O)O/N=C/c2ccc(Br)cc2)cc1,11*,37,8%[46.1 µM],-7%[46.1 µM]
CS[C@@H]1SC[C@H]2C(=O)N(C)C(C(C)C)C(=O)OC[C@@H](NC(=O)c3cnc4ccccc4n3)C(=O)N[C@@H](C)C(=O)N(C)[C@H]1C(=O)N(C)C(C(C)C)C(=O)OC[C@@H](NC(=O)c1cnc3ccccc3n1)C(=O)N[C@@H](C)C(=O)N2C (some centres undefined),-11,-3,/,/
O=C(Cc1ccccc1)Nc1nc(-c2cccc([N+](=O)[O-])c2)cs1,-4,-9,-12%,-4%
SMILES,CHX counter,Shiga inhibitor,Marburg entry inh,Lassa entry inh
COc1ccc(-c2csc(NC(=O)C3CCN(C(=O)c4ccc(F)cc4)CC3)n2)cc1OC,-2,16,?,16µM*
Cc1cc2cc(C(c3nnnn3CC3CCCO3)N3CCCc4ccccc43)c(=O)[nH]c2cc1C (centres undefined),12*,13,?,?
CCNC(=O)OCC(CC)NC(=O)OCC(C)C (centres undefined),-8,-7,18%,16%
C=CCn1c(SCc2nc3sc4c(c3c(=O)[nH]2)CCCC4)nc2ccccc2c1=O,-2,-1,2%,-2%
NC(=O)C1=C[C@H](c2ccc3c(c2)OCO3)C[C@H](OCc2ccc(CO)cc2)O1,43*,49*,/,/
Clc1ccc(-c2nnc(COc3ncnc4sccc34)o2)cc1,34*,34*,30%,?
Cc1cc(C)cc(N(C(C)C(=O)N2CCCC2)S(C)(=O)=O)c1 (centres undefined),-2,3,?,17%
CC[C@H](C)[C@H](NC(=O)[C@H](Cc1ccc(O)cc1)NC(=O)[C@H](Cc1cnc[nH]1)NC(=O)[C@H](CCCNC(=N)N)NC(=O)[C@H](CC(C)C)NC(=O)[C@H](C)NC(=O)[C@H](CO)NC(=O)[C@H](Cc1ccc(O)cc1)NC(=O)[C@H](Cc1ccc(O)cc1)NC(=O)[C@H](CCCNC(=N)N)NC(=O)[C@H](C)NC(=O)[C@H](CCSC)NC(=O)[C@H](CC(=O)O)NC(=O)[C@H](CCC(=O)O)NC(=O)[C@H](C)NC(=O)[C@@H]1CCCN1C(=O)[C@H](C)NC(=O)[C@H](CC(=O)O)NC(=O)[C@H](CCC(=O)O)NC(=O)CNC(=O)[C@@H]1CCCN1C(=O)[C@H](CC(N)=O)NC(=O)[C@H](CC(=O)O)NC(=O)[C@@H]1CCCN1C(=O)[C@H](CCCCN)NC(=O)[C@H](CO)NC(=O)[C@@H]1CCCN1C(=O)[C@@H](N)Cc1ccc(O)cc1)C(=O)N[C@@H](CC(N)=O)C(=O)N[C@@H](CC(C)C)C(=O)N[C@@H](CC(C)C)C(=O)N[C@H](C(=O)N[C@@H](CCCNC(=N)N)C(=O)N1CCC[C@H]1C(=O)N[C@@H](CCCNC(=N)N)C(=O)N[C@@H](Cc1ccc(O)cc1)C(N)=O)[C@@H](C)O,8,17,/,/
CCOC(=O)N1CCC(=NNC(=O)COc2ccc(OC)cc2)CC1,-6,-1,-16%,0%
Cn1cc(C(=O)N/N=C/c2ccc3c(c2)OCO3)c2ccccc21,40*,58*,13µM*,-11%[46.1 µM]
Cc1ccc(C)c(NC(=O)c2ccc3c(c2)N(Cc2ccc(F)cc2)C(=O)CS3=O)c1 (centres undefined),-1,15,2.6µM*,?
Cc1ccc(CNC(=O)c2cccc(Nc3nc4ccccc4n4nnnc34)c2)cc1,/,/,1%[46.1 µM],?
O=c1c(Cl)c(Cl)cnn1-c1ccccc1,-9,-19,26µM*,?
O=C(O)c1ccccc1CSc1nc2ccccc2o1,35*,67*,2%,-19%
CN1/C(=C\C=[N+](C)c2ccccc2)C(C)(C)c2ccccc21,1,-13,?,4.6µM*
CCN(CC)C(=O)Nc1cnc2ccccc2c1,18*,48,-25%,25%
CN(C)c1ccc(N2CN=C3SCC(=O)N3C2)cc1,86*,98*,-34%,-18%
CCCCC/C=C\C/C=C\C/C=C\C/C=C\CCCC(=O)C(F)(F)F,3,25,/,/
O=C(OCC1OC(n2ncc(=O)[nH]c2=O)C(OC(=O)c2ccccc2)C1OC(=O)c1ccccc1)c1ccccc1 (centres undefined),-1,-3,/,/
COc1ccc(Cl)cc1NC(=O)Cn1c(=O)c(-c2ccccc2NC(C)=O)nc2ccccc21,/,/,5%[46.1 µM],-2%[46.1 µM]
COC(=O)c1c(NC(=O)c2ccccc2N(C)S(=O)(=O)c2ccccc2)sc2c1CCCC2,1,-8,4.5µM*,?
Clc1ccc(-c2ccnc(-n3cccc3)n2)s1,8,16,?,4%[46.1 µM]
COc1ccccc1N1CCN(C2CCN(C3CCC(c4ccccc4)CC3)CC2)CC1 (centres undefined),-3,-7,/,/
O=C(Nc1ccc2nc(-c3ccccc3)oc2c1)c1ccco1,29*,47*,-31%[46.1 µM],12%
COc1cc2c(cc1NC(=O)Cc1ccc(C)cc1)oc1ccccc12,73*,93*,?,9%
SMILES,CHX counter,Shiga inhibitor,Marburg entry inh,Lassa entry inh
Cn1ccnc1SCc1cccc([N+](=O)[O-])c1,-3,17,15%[46.1 µM],-2%[46.1 µM]
CCOC(=O)Cc1c(C)nc(SC)[nH]c1=O,-1,35,7%[46.1 µM],-1%
CN=c1scc(C)n1/N=C/c1cc(Br)c(O)c(Br)c1,18*,51,?,-6%
COc1ccc(CNC(=O)CCNS(=O)(=O)c2cc(Br)cnc2N)cc1,-4,-10,/,/
N#Cc1ccc(/C=C(\C(=O)C(=O)O)c2ccc3ccccc3n2)cc1,57*,74*,/,/
Cc1cc(NC(=O)c2ccco2)cc(-c2nc3cc(Cl)ccc3o2)c1O,/,/,1%[46.1 µM],19%[46.1 µM]
CCN(CC)CCCNC(=S)N1CCN(c2nc(-c3ccc(F)cc3)cs2)CC1,-12,/,10µM*,?
CC(CN1c2ccccc2Sc2ccccc21)N(C)C (centres undefined),-4,4,1.1µM*,?
O=C(c1ccc(-c2ccccc2)c(F)c1)C1CCCN(CCO)C1 (centres undefined),15*,68,?,-20%
CC(NC(=O)CN(c1cccc(C(F)(F)F)c1)S(C)(=O)=O)c1ccccc1 (centres undefined),-1,/,/,/
O=C1C2CCN(CC2)[C@@H]1Cc1ccc2ccccc2c1O,33*,40*,16%,3%
Cc1nn2c(-c3ccccc3)ccnc2c1Br,-2,4,/,/
O=C(Nc1ccc(N2C(=O)C3CCCCC3C2=O)cc1Cl)c1cccs1 (centres undefined),18*,31,12%[46.1 µM],1%[46.1 µM]
COc1cc(C(C)=O)ccc1OCc1cc(C(=O)N2CCSCC2)no1,18,8,11%,-1%

# Bioassay records as filed in PubChem.
